Experimental findings from PubChem BioAssay AID485270 (The Scripps Research Institute Molecular Screening Center, 2010) are described below.

Molecules are shown by their SMILES. Among all 330,000 compounds or so, about 5,800 (1.8%) were called active. Only a selection was taken, and actives are over-represented in it overall. Values without a mark were called inactive. No stated cut-off is given here; in the data, active means inhibition mostly above about 38% (no sharp cut-off); inactive means mostly below about 40%.

Orexin/Hypocretin receptor type 1 (Homo sapiens), sequence (O43613 whole entry, looked up): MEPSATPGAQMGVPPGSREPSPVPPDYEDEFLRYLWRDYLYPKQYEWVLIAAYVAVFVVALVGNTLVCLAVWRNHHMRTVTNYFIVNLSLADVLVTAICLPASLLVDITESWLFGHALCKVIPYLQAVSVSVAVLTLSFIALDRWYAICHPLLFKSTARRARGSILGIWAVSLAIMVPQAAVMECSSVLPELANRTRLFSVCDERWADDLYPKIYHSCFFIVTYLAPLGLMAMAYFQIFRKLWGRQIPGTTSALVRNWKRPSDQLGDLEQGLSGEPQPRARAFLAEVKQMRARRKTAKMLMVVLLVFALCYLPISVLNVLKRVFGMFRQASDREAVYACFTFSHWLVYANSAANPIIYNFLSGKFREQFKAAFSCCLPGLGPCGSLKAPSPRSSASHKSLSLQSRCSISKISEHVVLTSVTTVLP

The assay concerns the target Orexin/Hypocretin receptor type 1 (Homo sapiens) (UniProt O43613). The assay is described as follows: antagonists of human orexin 1 receptor (OX1R) (AID 485270).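 Further: 0% = agonist challenge alone and 100% = reference antagonist.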 The settings on record: OX1R-expressing cells, FRET antagonist read-out; at 6.6 µM; hits give high values.
In the case of `CCCCNc1c(-c2cccc(Sc3ccc(OC)cc3)c2)nc2ccccn12`, the inhibition was 32.8%.
Turning to `C=CCNC(=O)c1ccc2c3n(nc2c1)-c1ccc(C)cc1CO3`, the inhibition is 75% (active).
Next, `CCCCN(C)CCCNC(=O)c1cc(-c2cccs2)nc2ccccc12`: 13.3%; `Cc1ccc(CCNC(=O)C2CCN(S(=O)(=O)N3CCCC3)CC2)cc1`: 6.73%; `CSc1ccc(/C=N\NC(=O)CC(=O)NC(C)C)cc1`: 9.93%.
Next, `O=C(N[C@@H]1C/C=C\C[C@@H](CC(=O)N(CCO)Cc2ccccc2)C(=O)N[C@H](Cc2ccccc2)COC1=O)OCC1c2ccccc2-c2ccccc21`: 9.35%.
On to `O=C(CNC(=O)c1ccccc1)Oc1ccc([N+](=O)[O-])cc1`, for which the inhibition was 19.6%.
As to `CC(=O)Nc1ccc(S(=O)(=O)N2CCN(c3ccc([N+](=O)[O-])c(NCCN4CCOCC4)c3)CC2)cc1`, the inhibition was 24.8%.
In the case of `CN(c1ccccc1)S(=O)(=O)c1ccc(C(=O)N2CCN(c3ccccc3Cl)CC2)cc1`, the inhibition was 9.4%.
Under `Cc1ccc2c(c1)C(c1ccccc1)N(C(=O)c1ccc(S(=O)(=O)N3CCOCC3)cc1)CC(=O)N2` (centres undefined) stands 7.06%; under `CCOc1ccc(NC(=O)CCS(=O)(=O)c2cccc3nsnc23)cc1`, 85.9% (active); under `Cc1ccc2c(c1)C1C[N+](C)(CC(=O)c3ccccc3)CCC1N2C(=O)c1ccccc1Cl` (centres undefined), 7.24%.
As for `O=C(Nc1ccc(Cl)c(Cl)c1)N1CC=C(c2ccccc2)CC1`, the inhibition was 56.1% (active).
Take `NC[C@H](Cc1ccccc1)NCCc1cc(C(F)(F)F)cc(C(F)(F)F)c1`: the inhibition was 4.07%.
For `O=C(CSc1nc2ccccc2c(=O)n1-c1ccccc1F)N1CCOCC1`, the inhibition is 16.2%.
In the case of `CCC(=O)OCCNc1nc(-c2ccccc2)nc2ccccc12`, the inhibition was 48.8% (active).
Next, `COc1ccc2sc(-c3ccc(N(C)C)cc3)c(-c3ccc4cc[nH]c4c3)c2c1`: 9.19%; `CCOC(=O)c1ccc(NNC(C)=O)c([N+](=O)[O-])c1`: 26.7%; `CNc1ccc(NC(C)=O)cc1[N+](=O)[O-]`: 59.9% (active).
`O=C1OCCN1C(=O)[C@H]1[C@H](c2ccc(Cl)cc2)C(c2cccc(Cl)c2)=NN1c1ccc(Br)cc1`: the inhibition is -1.81%.
Regarding `COc1ccc(S(=O)(=O)Nc2ccccc2C(=O)N2CCCC2)cc1C`, the inhibition is 15.3%.
In the case of `CC(NC(=O)c1cccc2ccccc12)c1ccc2c(c1)CCCC2` (centres undefined), the inhibition is 79% (active).
`O=C(Nc1nnc(-c2ccccc2)o1)c1cccc(S(=O)(=O)N2CCOCC2)c1`: the inhibition is 13.1%.
For the compound `O=C(NCc1ccccc1Cl)C1CCCN1S(=O)(=O)c1ccc(F)cc1` (centres undefined), the inhibition was 2.31%.
On to `CC(C)c1nnc(NC(=O)C2CCCN2S(=O)(=O)c2ccc(Cl)cc2)s1` (centres undefined), for which the inhibition was 39.3%.
As to `Cc1cc(=O)oc(C)c1C(=O)NCCN(C)Cc1ccccc1`, the inhibition was 98.2% (active).
Take `O=C1c2ccccc2C(=O)N1c1cccc2ccccc12`: the inhibition was 17%.
Next, `CC(C)NC(=O)Nc1cccc2c1O[C@@H](CN(C)S(=O)(=O)c1ccc(F)cc1)[C@@H](C)CN([C@H](C)CO)C2=O`: 3.93%; `O=C(Nc1ccccc1)c1ccc2nsnc2c1`: 41.3% (active).
For `CC1CCCCC1NC(=O)CCS(=O)(=O)c1ccc2c(c1)NC(=O)CO2` (centres undefined), the inhibition was -0.2%.
As to `CCn1c(O)c(N=NC(=O)c2cccc(S(=O)(=O)N3CCCCC3)c2)c2ccccc21`, the inhibition was 11%.
In the case of `O=C(COC(=O)c1cccnc1Cl)Nc1ccc(S(=O)(=O)N2CCOCC2)cc1`, the inhibition was 7%.
For `CC(C)(C)OC(=O)C[C@@H]1C/C=C\C[C@@H](CC(=O)N(CCO)Cc2ccccc2)C(=O)N[C@H](Cc2ccccc2)COC1=O`, the inhibition was 13.4%.
Turning to `Cc1noc(C)c1NC(=O)Nc1cccc2c1O[C@H](CN(C)C(=O)Nc1ccccc1)[C@@H](C)CN([C@H](C)CO)C2=O`, the inhibition is 6.95%.
Under `O=C(OC1CCOC1=O)c1ccc(-c2nc3ccccc3s2)s1` (centres undefined) stands 119% (active); under `Cc1ccc(-n2c(C)cc(C(=O)CSc3nnc4ccccn34)c2C)cc1`, 12.3%; under `Cc1cc2nc3c(=O)n(Cc4ccccc4)c(=O)[nH]c3nc2cc1N`, 14.8%.
Under `COc1cc(OC)c(C(=O)NNC(=O)c2ccccc2-n2cccc2)cc1OC` stands 10.5%; under `COc1ccc(CN(Cc2ccc(OC)cc2)C(=O)c2cccs2)cc1`, 5.1%; under `Cc1ccc(C)c(NS(=O)(=O)c2c(C)[nH]c(C)c2C(=O)N2CCCCC2)c1`, 49.2% (active).
On to `CCOc1ccccc1Nc1nnc(SCC(=O)NCC2CCCO2)s1` (centres undefined), for which the inhibition was 6.79%.
Consider `COc1cccc(CC2(CO)CCCN(Cc3nc(-c4cccs4)oc3C)C2)c1` (centres undefined), for which the inhibition is 45% (active).
Turning to `CC(=O)c1c(C)[nH]c(C(=O)COC(=O)CCOc2ccc(C)cc2)c1C`, the inhibition is 11.2%.
Regarding `COc1ccc(NC(=O)C2COc3ccccc3O2)cc1` (centres undefined), the inhibition was 3.74%.
On to `Cc1ccc(S(=O)(=O)N2CCN(C(=O)Cn3c(=O)cnc4ccccc43)CC2)c(C)c1`, for which the inhibition was 16.2%.
In the case of `COc1ccc(C(=O)COC(=O)C(O)c2ccccc2)c(OC)c1` (centres undefined), the inhibition is 3.45%.
As to `CC1O[C@H](OC2C(COC3OC(CO)C(O)[C@H](O)C3O)OC(OC3CC[C@]4(C)C(CC[C@@]5(C)[C@@H]4C=C[C@]46OC[C@@]7(CCC(C)(C)C[C@H]74)C(O)C[C@@]56C)C3(C)C)C(O)C2O)C(O)C(O)C1O` (some centres undefined), the inhibition is 0.25%.
Next, `Cc1cc[n+](-c2[nH]c(=O)sc2/C=N/NC(=O)c2ccccc2[O-])cc1C`: 67.1% (active); `COc1ccc(C(=O)NCc2ccccc2C)cc1S(=O)(=O)NC1CCCC1`: 8.7%.
As for `COCCNc1nc(-c2ccccc2)nc2c1oc1ccccc12`, the inhibition is 19.4%.
Next, `CCN(CC(=O)Nc1c(F)cccc1F)C(=O)c1ccc(Sc2nncn2C)c([N+](=O)[O-])c1`: 37%.
As for `CC1CCCCN1CCCNC(=O)Cn1ncc2c([nH]c3ccccc32)c1=O` (centres undefined), the inhibition was 4.31%.
`Cc1noc(C)c1NC(=O)Nc1cccc2c1O[C@H](CN(C)S(=O)(=O)c1c(C)noc1C)[C@@H](C)CN([C@H](C)CO)C2=O`: the inhibition is -0.11%.
Turning to `COc1ccc(-c2cc3ncccc3cn2)cc1`, the inhibition is 21.6%.

A word on the inhibition: it is the change of the read-out against control, counted positive when it falls.
